Results taken from PubChem BioAssay AID602179 (National Center for Advancing Translational Sciences (NCATS), 2012).
The campaign covered roughly 390,000 compounds. About 360 (0.092%) were called active. Calls follow the shape of the dose curve; as a rule, active = well fitted inhibition curve with a large enough effect; inconclusive = small, poorly fitted or top-dose-only effect; inactive = no such curve, though single readings can be large or run the other way. The sample as a whole holds a higher share of actives than the screen did.

biological target: Isocitrate dehydrogenase [NADP] cytoplasmic (Homo sapiens) (UniProt O75874); test: qHTS for Inhibitors of mutant isocitrate dehydrogenase 1 (IDH1): qHTS; conditions: IDH1-R132H enzyme, NADPH consumption, diaphorase/resazurin fluorescence; series mostly up to 76.6 µM; activity change, negative = inhibition: at the top concentration; also: nearly all actives have a fitted effect of over 65% in size
Sequence (O75874 whole entry R132H, stated change not applied, canonical isoform): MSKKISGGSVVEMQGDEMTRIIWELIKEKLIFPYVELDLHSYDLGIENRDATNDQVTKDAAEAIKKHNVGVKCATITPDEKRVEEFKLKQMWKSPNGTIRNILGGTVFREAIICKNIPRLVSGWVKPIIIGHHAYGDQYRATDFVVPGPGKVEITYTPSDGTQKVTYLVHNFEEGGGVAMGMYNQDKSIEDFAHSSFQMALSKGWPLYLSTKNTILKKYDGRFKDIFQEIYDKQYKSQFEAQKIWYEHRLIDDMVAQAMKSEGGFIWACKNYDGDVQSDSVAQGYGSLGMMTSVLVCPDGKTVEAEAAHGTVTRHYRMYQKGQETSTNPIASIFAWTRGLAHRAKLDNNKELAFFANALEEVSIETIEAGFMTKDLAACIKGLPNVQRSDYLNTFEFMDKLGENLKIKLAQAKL
Description: Unbiased genomic sequencing for 22 glioma genomes found recurrent mutation of isocitrate dehydrogenase 1 (IDH1) on chromosome 2q33-a gene encoding the cytosolic isoform of IIDH1associated with the tricarboxylic acid cycle (TCA) that catalyzes the oxidative decarboxylation of isocitrate, yielding alpha-ketoglutarate and CO2 via NADP+ to NADPH conversion. Subsequent studies confirmed the recurrent IDH mutations in up to 70% of secondary gliomas and in 10% of AML cases. […] This in effect defines IDH1 as an oncogene, and provides an extraordinary opportunity to discover chemical probes against mutant IDH1 that may translate into much needed new therapies for glioma and AML patients. […] NIH Chemical Genomics Center [NCGC] NIH Molecular Libraries Probe Centers Network [MLPCN] MLPCN Grant: DA032129 Assay Submitter (PI): Lenny Dang, Agios Pharmaceuticals
IDH1-R132H (0.5 ug/mL) was dispensed into black, solid-bottom 1536-well plates at 3 uL/well in 20 mM Tris-HCl (pH 7.5), 150 mM NaCl, 10 mM MgCl2, 4 mM beta-ME, and 0.05% protease-free BSA. Then, 23 nL of compounds or DMSO were delivered to each well using a pin tool. A pre-read was run on the Viewlux to identify fluorescent compounds (540 nm excitation filter, 598 nm emission filter, bodipy mirror and 2 second exposure). After 30 minutes of incubation with compound, 3 uL of substrate mix were dispensed (0.016 mM NADPH, 2 mM alpha-KG, 20 mM Tris-HCl (pH 7.5), 150 mM NaCl, 10 mM MgCl2, and 0.05% protease-free BSA). Plates were spun for 1 min at 1000xg and incubated at room temperature for 80 min. Then 1.5 uL of each detection reagent component for the coupling system were added (0.12 mg/mL diaphorase and 0.072 mM resazurin, each in 20 mM Tris-HCl (pH 7.5), 150 mM NaCl, 10 mM MgCl2, and 0.05% protease-free BSA ) The protein, substrate and two detection components were maintained at 4 °C throughout the screen. Additionally, the substrate and resazurin reagents were protected from light. The plates were measured on an Envision plate reader for fluorescence signal using a 540 nm excitation filter and 590 nm emission filter with 10 flashes. 1x and 0x (no-enzyme) IDH1-R132H enzyme control were used to normalize %Activity of identified inhibitors; 0x enzyme values corresponded to 100% Activity (full inhibition), while 1x IDH1-R132H enzyme values were used to normalize 0%Activity (no inhibition). Concentration-response curves were fitted to the signals arising from the resulting fluorescence. The concentration-effect curves were then classified based on curve quality (r2), response magnitude and degree of measured activity, and compounds were subsequently categorized based on their curve class. […] Keywords: isocitrate dehydrogenase, IDH1, IDH1-R132H, MLSMR, MLPCN, NIH Roadmap, qHTS, NCGC
Potency is read from the fitted curve at half-maximal effect.

**Q.** Which “activity change, negative = inhibition” value does the source give for `CCOc1cccc(CNC(=O)c2ccc(N3CCCC3)c(NC(=O)Nc3ccccc3CC)c2)c1` here?
**A.** -22.9% (inactive)

**Q.** `CCCNc1ncnc2c1c(-c1ccccc1)cn2-c1ccc(OCC)cc1` was tested. Which Potency did it give?
**A.** 28.2 µM (active)

**Q.** For `Cc1ccccc1CNC(=O)CCc1cn(Cc2ccccc2C)c2ccccc12`, which “activity change, negative = inhibition” value is on record?
**A.** 0% (inactive)

**Q.** With `CN(Cc1ccccc1)S(=O)(=O)c1ccc(F)c(C(=O)Nc2cccc(Cl)c2Cl)c1` as the compound, how does the “activity change, negative = inhibition” value read?
**A.** 0% (inactive)

**Q.** How did the “activity change, negative = inhibition” value turn out when `CCc1ccc(S(=O)(=O)c2nnn3c2nc(N2CCN(CC)CC2)c2sccc23)cc1` was run?
**A.** -17.2% (inactive)

**Q.** For `Cc1ccc(C)c(NC(=O)C2CCCN(S(=O)(=O)c3cn(C)cn3)C2)c1` (configuration not stated), which “activity change, negative = inhibition” value is on record?
**A.** -0.0051% (inactive)

**Q.** With `Cc1ccc(CNC(=O)CSc2c3c(nc4cc(Cl)ccc24)CCCC3)cc1` as the compound, how does the “activity change, negative = inhibition” value read?
**A.** 12.5% (inactive)

**Q.** Which “activity change, negative = inhibition” value does the source give for `CCOc1ccc(NC(=O)c2c(NCc3cccc(OC)c3OC)sc3c2CCC3)cc1` here?
**A.** -16.2% (inactive)

**Q.** With `Cc1ccc(Cl)cc1NC(=O)C(C)n1nnc2sc(-c3ccccc3)cc2c1=O` (configuration not stated) as the compound, how does the “activity change, negative = inhibition” value read?
**A.** -9.89% (inactive)

**Q.** How did the “activity change, negative = inhibition” value turn out when `CCCCn1c(CNC(=O)C23CC4CC(CC(C4)C2)C3)nnc1SCC(=O)Nc1ccc(C)cc1` was run?
**A.** -2.28% (inactive)

**Q.** For `O=C(CN1CCSc2ccccc21)N1CCN(c2ccccc2)CC1`, which “activity change, negative = inhibition” value is on record?
**A.** 9.76% (inactive)

**Q.** For `Cc1ccc(S(=O)(=O)N(Cc2nc(-c3ccc(Cl)cc3)no2)C2CCCCC2)cc1`, which “activity change, negative = inhibition” value is on record?
**A.** 0.339% (inactive)

**Q.** `COc1cc(NC(=O)CSc2nc3nc(C)c(Cc4ccc(C)cc4)c(C)n3n2)cc(OC)c1OC` was tested. Which “activity change, negative = inhibition” value did it give?
**A.** -14.1% (inactive)

**Q.** Which “activity change, negative = inhibition” value does the source give for `CCOC(=O)C1CCN(c2ncnc3c2c(-c2ccccc2)cn3-c2ccc(C)cc2)CC1` here?
**A.** 1.59% (inactive)

**Q.** Which “activity change, negative = inhibition” value does the source give for `COc1ccc(Cl)cc1N(C)C(=O)c1cc2c(=O)oc3ccc(C)cc3c2s1` here?
**A.** 9.62% (inactive)

**Q.** For `CCOC(=O)c1c(C)[nH]c(C)c1S(=O)(=O)N1CCCC(C(=O)NCc2ccccc2Cl)C1` (configuration not stated), which “activity change, negative = inhibition” value is on record?
**A.** -13.9% (inactive)

**Q.** How did the “activity change, negative = inhibition” value turn out when `O=C(Nc1nc2c(s1)CCCC2)c1ccccc1F` was run?
**A.** 5.05% (inactive)

**Q.** With `COc1ccc(C(=O)Nc2ccc(-n3nncc3-c3ccccc3)cc2)cc1OC` as the compound, how does the “activity change, negative = inhibition” value read?
**A.** -24.8% (inactive)

**Q.** For `COC(=O)c1sc2ncccc2c1-n1c(C)ccc1C`, which “activity change, negative = inhibition” value is on record?
**A.** -12.6% (inactive)

**Q.** How did the “activity change, negative = inhibition” value turn out when `Cc1cc(C)cc(OCC(=O)Nc2nc(-c3ccc(F)cc3)ns2)c1` was run?
**A.** -3.14% (inactive)

**Q.** For `CCNS(=O)(=O)c1ccc(NC(=O)CSc2nc(-c3ccco3)cc(C(F)(F)F)n2)cc1`, which “activity change, negative = inhibition” value is on record?
**A.** -11.6% (inactive)

**Q.** With `CCN(CCCCOC(=O)c1ccc(OC)c(OC)c1)C(C)Cc1ccc(OC)cc1` (configuration not stated) as the compound, how does the “activity change, negative = inhibition” value read?
**A.** 1.03% (inactive)

**Q.** How did the “activity change, negative = inhibition” value turn out when `O=C(CCc1cn(Cc2ccc(F)cc2)c2ccccc12)NC1CCCCC1` was run?
**A.** -2.83% (inactive)

**Q.** Which “activity change, negative = inhibition” value does the source give for `COc1ccc(CNC(=O)c2cc3c(s2)-c2ccccc2OC3)cc1` here?
**A.** 7.22% (inactive)

**Q.** Which “activity change, negative = inhibition” value does the source give for `COc1ccccc1Nc1c2c(nc3ccc(NC(=O)/C=C/c4cc(OC)c(OC)c(OC)c4)cc13)CCCC2` here?
**A.** 1.05% (inactive)

**Q.** With `COC(=O)c1cc(NC(=O)c2cnc(SC)nc2-c2ccccc2)cc(C(=O)OC)c1` as the compound, how does the “activity change, negative = inhibition” value read?
**A.** 1.46% (inactive)

**Q.** For `CCOc1ccc(Nc2oc(/C=C/c3ccc(F)cc3)nc2C#N)cc1`, which “activity change, negative = inhibition” value is on record?
**A.** 0% (inactive)

**Q.** Which “activity change, negative = inhibition” value does the source give for `COc1ccccc1CCNC(=O)c1cccn1-c1nnc(N2CCCCC2)s1` here?
**A.** 13.2% (inactive)

**Q.** Which “activity change, negative = inhibition” value does the source give for `COc1cc(C(=O)NCCc2csc3nc(-c4ccccc4C)nn23)cc(OC)c1OC` here?
**A.** -17.5% (inactive)

**Q.** For `CCCN1C(=O)C(Cc2nc3ccccc3c(=O)n2-c2ccccc2)c2cc(C)ccc21` (configuration not stated), which “activity change, negative = inhibition” value is on record?
**A.** -1.15% (inactive)

**Q.** With `O=C(NCCc1ccc(Cl)cc1)c1ccc2nc(CCc3ccccc3)oc2c1` as the compound, how does the “activity change, negative = inhibition” value read?
**A.** -6.32% (inactive)

**Q.** How did the “activity change, negative = inhibition” value turn out when `COc1ccc(/C=C/c2nc(C#N)c(NCc3ccc(F)cc3)o2)cc1OC` was run?
**A.** 4.01% (inactive)

**Q.** Which “activity change, negative = inhibition” value does the source give for `CC1CN(C(=O)N2CCC(C(=O)NCc3cccs3)CC2)c2ccccc2O1` (configuration not stated) here?
**A.** 13.4% (inactive)

**Q.** Which “activity change, negative = inhibition” value does the source give for `Cc1cc(Cl)ccc1NC(=O)Cc1ccc(NC(=O)N2CCCCc3ccccc32)cc1` here?
**A.** -7.17% (inactive)

**Q.** `COc1ccc(C)cc1NC(=O)COCc1cc(-c2cccs2)on1` was tested. Which “activity change, negative = inhibition” value did it give?
**A.** 11% (inactive)

**Q.** With `O=C(CSc1nc(=O)[nH]c2c1CCCC2)Nc1cc(C(F)(F)F)ccc1Cl` as the compound, how does the “activity change, negative = inhibition” value read?
**A.** 1.58% (inactive)

**Q.** How did the “activity change, negative = inhibition” value turn out when `O=C(C1COc2ccccc2O1)N(Cc1cccnc1)c1nc2c(F)cc(F)cc2s1` (configuration not stated) was run?
**A.** 0% (inactive)

**Q.** Which “activity change, negative = inhibition” value does the source give for `Cc1ccc(-n2ncc3c(N4CCC(C(N)=O)CC4)ncnc32)cc1` here?
**A.** -7.51% (inactive)

**Q.** With `O=C(CSc1oc(-c2ccco2)nc1S(=O)(=O)c1ccccc1)c1ccc(Cl)cc1` as the compound, how does the “activity change, negative = inhibition” value read?
**A.** 8.02% (inactive)

**Q.** With `CCCCN(CC)CCCNC(=O)c1nn(C)c2c1CSc1ccccc1-2` as the compound, how does the “activity change, negative = inhibition” value read?
**A.** -11.4% (inactive)

**Q.** Which “activity change, negative = inhibition” value does the source give for `Cc1ccc(C)c(Cn2c(C)c(CNCc3ccc(F)cc3)c(C(=O)O)c2C)c1` here?
**A.** -3.26% (inactive)

**Q.** With `O=S(=O)(c1ccc(Br)cc1)c1nnn2c1nc(N1CCOCC1)c1sccc12` as the compound, how does the “activity change, negative = inhibition” value read?
**A.** 7.56% (inactive)

**Q.** How did the “activity change, negative = inhibition” value turn out when `COc1ccc2c(C)c(CCC(=O)NCc3ccc(OC)c(OC)c3)c(=O)oc2c1` was run?
**A.** 9.73% (inactive)

**Q.** For `Cc1nn(-c2ccc(N3CCCCC3)nn2)c(C)c1CCC(=O)NCc1ccccc1F`, which “activity change, negative = inhibition” value is on record?
**A.** 0% (inactive)

**Q.** How did the “activity change, negative = inhibition” value turn out when `CCOC(=O)c1c(C)n(S(=O)(=O)c2ccc(C)cc2C)c2ccc(NS(=O)(=O)c3ccc(C)cc3C)cc12` was run?
**A.** -0.772% (inactive)

**Q.** With `CCCN(CCC)C(=O)Cn1c(=O)n(-c2ccc(Cl)cc2)c(=O)c2c3c(sc21)CCCCC3` as the compound, how does the “activity change, negative = inhibition” value read?
**A.** 3.66% (inactive)

**Q.** For `CCN(CCCNC(=O)c1cc2cc3cc(OC)ccc3nc2s1)c1ccccc1`, which “activity change, negative = inhibition” value is on record?
**A.** 3.91% (inactive)

**Q.** For `COc1ccccc1NC(=O)C1=C(C)Nc2nc(SCC(=O)c3ccc(C)cc3)nn2C1c1ccccc1C` (configuration not stated), which “activity change, negative = inhibition” value is on record?
**A.** 9.04% (inactive)

**Q.** Which “activity change, negative = inhibition” value does the source give for `COc1ccc(CCNC(=O)CCc2c(C)nc3c(c(C)nn3-c3ccc(C)c(C)c3)c2C)c(OC)c1OC` here?
**A.** -2.76% (inactive)

**Q.** Which “activity change, negative = inhibition” value does the source give for `CCCc1nn2c(=O)cc(COC(=O)c3ccc(NC(=O)C(C)Oc4ccccc4)cc3)nc2s1` (configuration not stated) here?
**A.** -1.97% (inactive)

**Q.** `Cc1cc(C)c2oc(C(=O)Nc3ccc(S(=O)(=O)N(C)c4ccccc4)cc3)cc(=O)c2c1` was tested. Which “activity change, negative = inhibition” value did it give?
**A.** 1.76% (inactive)

**Q.** Which “activity change, negative = inhibition” value does the source give for `CN(Cc1ccccc1)c1ccc(-c2nc(-c3ccccc3)no2)cc1[N+](=O)[O-]` here?
**A.** 10.1% (inactive)

**Q.** With `CN(C)c1cccc(C(=O)Nc2nc3ccc(S(=O)(=O)NC(C)(C)C)cc3s2)c1` as the compound, how does the “activity change, negative = inhibition” value read?
**A.** -9.07% (inactive)

**Q.** `COc1ccc(-c2nnc(SCC(=O)Nc3ccccc3C)o2)cc1OC` was tested. Which “activity change, negative = inhibition” value did it give?
**A.** -3.15% (inactive)

**Q.** With `CCOc1ccc(N(CC)S(=O)(=O)N2CCCC(C(=O)NCc3ccc(SC)cc3)C2)cc1` (configuration not stated) as the compound, how does the “activity change, negative = inhibition” value read?
**A.** -6.03% (inactive)

**Q.** `COc1cc2c(-c3ccc4c(c3)OCO4)c(-c3ccsc3)oc(=O)c2cc1OC` was tested. Which Potency did it give?
**A.** 10 µM (active)

**Q.** For `CCOC(=O)c1c(S(=O)(=O)NCC(=O)Nc2ccc(Cl)c(C(F)(F)F)c2)c(C)n(C)c1C`, which “activity change, negative = inhibition” value is on record?
**A.** 0.73% (inactive)
